Experimental data reported in PubChem BioAssay (NCATS).
Results filed as inconclusive are left out. Calls of active or inactive are those of the source. Unless noted, the call rests on the fitted dose curve; in most records, active means well fitted curve in either direction with a large enough effect (not every such curve was filed as active); inconclusive means small, poorly fitted or top-dose-only effect, or another doubt; inactive means flat fitted curve, though single readings scatter.

Tests used:
[1] = AP1 Signaling Pathway (AID 357); conditions: ME-180 AP-1-bla reporter, EGF-induced, beta-lactamase ratio, 5 h; at 7.69 µM (top of the series) unless noted;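 further: ME-180 reporter cells stimulated with EGF at its EC50 level; on the % scale 0 is the no-effect control and ±100 the full control effect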
In short: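 AP-1-bla ME-180 cells, Opti-MEM + 0.5% dialyzed FBS, plated overnight 37 °C. Cpd titration + EC50 EGF, 5 h 37 °C. CCF4 2.5 h RT; ex 405, em 460/530 ratio → %activity, AC50.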

[2] = biological target: Cytochrome P450 1A2 (Homo sapiens) (UniProt P05177); experiment: p450-cyp1a2 (AID 410; calls by dose curve; further: potency means the concentration at half of the fitted maximal effect;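 on activity change, negative = inhibition: -100% = full effect of reference inhibitor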)
In short: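 20nM CYP1A2, 100uM Luciferin-ME (=Km), 100mM KPO4; cpd 10 min RT; +NADPH regen, 60 min RT; stop/detect 20 min; luminescence. Normalized to furafylline 57 uM = full inhibition.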

[3] = biological target: Glucocorticoid receptor (Homo sapiens) (UniProt P04150); experiment: GR-GFP Redistribution (AID 450;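 active means compounds whose dose series gives a full or clear partial fitted curve of increased nuclear translocation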; further: potency means the concentration at half of the fitted maximal effect); conditions: U2OS GR-GFP nuclear translocation, laser cytometry, 2 h
[4] = biological target: Glucocorticoid receptor (Homo sapiens) (UniProt P04150); experiment: GR-EFC Redistribution (AID 451; calls by dose curve; further: potency means the concentration at half of the fitted maximal effect); conditions: CHO-K1 GR-EFC translocation, beta-gal luminescence, 2 h
In short: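 CHO-K1 cells stably expressing nuclear-localized β-gal enzyme acceptor and GR fused C-terminally to the enzyme donor fragment; ligand-driven nuclear translocation restores β-gal by complementation. Compounds titrated up to 46 uM final, 2 h at 37 °C; luminescence read.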

[5] = biological target: Mitogen-activated protein kinase 10 (Mus musculus) (UniProt Q61831); experiment: JNK3 AlphaScreen Assay (AID 530);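 further: kinase came from lysate of stimulated human HepG2 cells; signal reports phosphorylation of biotinylated GST-cJun 1-79 at Ser73 with 10 µM ATP; on the % scale 0 is the no-effect control and ±100 the full control effect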
In short: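 Biotinylated GST-cJun(1-79) served as substrate for JNK3 in HepG2 lysates stimulated with IL-1beta and TNF-alpha. ATP was 10 uM final, pH 7.6. Ser73 phosphorylation was quantified by AlphaScreen (680 nm excitation).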

[6] = biological target: 3',5'-cyclic-AMP phosphodiesterase 4B (Homo sapiens) (UniProt Q07343); experiment: qHTS Assay for Inhibitors of PDE-IV (AID 607; active means well fitted activation curve with a large enough effect in the main read-out, with a control signal flat, not every such curve was filed as active; further: % of control where 0% means no effect)
In short: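 ACTOne HEK293 cells carry a modified cAMP-gated CNG channel and express endogenous PDE4; plated 1000 cells/well, compounds up to 22.9 uM final. Membrane-potential dye fluorescence (ex 535/em 590) was read; parental cells received 10 uM forskolin + 100 uM RO 20-1724.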

[7] = biological target: Cytochrome P450 3A4 (Homo sapiens) (UniProt P08684); experiment: qHTS Assay for Inhibitors and Substrates of Cytochrome P450 3A4 (AID 884; active means well fitted curve in the direction sought with a large enough effect; an effect the other way counts as inactive or inconclusive; further: on the % scale 0 is the no-effect control and ±100 the full control effect; nearly all actives have a fitted effect of over 50% in size)
In short: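 Luminescent readout of luciferin produced by CYP3A4 (20 nM) dealkylation of Luciferin-PPXE, 25 uM (its KM). NADPH-driven reaction ran 60 min at RT after 10 min compound preincubation; data scaled to 57 uM ketoconazole as 100% inhibition.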

[8] = biological target: Cytochrome P450 2D6 (Homo sapiens) (UniProt P10635); experiment: qHTS Assay for Inhibitors and Substrates of Cytochrome P450 2D6 (AID 891; active means well fitted curve in the direction sought with a large enough effect; an effect the other way counts as inactive or inconclusive;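 further: luciferin methyl ether substrate demethylated by CYP2D6 with NADPH regeneration; on the % scale 0 is the no-effect control and ±100 the full control effect; nearly all actives have a fitted effect of over 60% in size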)
In short: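 Luminescent read-out of luciferin formed by 5 nM human CYP2D6 demethylating 30 uM Luciferin-ME EGE (Km level) over 60 min at room temperature after NADPH regeneration addition. Data normalized to full inhibition by 1.43 uM quinidine.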

[9] = biological target: Cytochrome P450 2C19 (Homo sapiens) (UniProt P33261); experiment: qHTS Assay for Inhibitors and Substrates of Cytochrome P450 2C19 (AID 899; active means well fitted curve in the direction sought with a large enough effect; an effect the other way counts as inactive or inconclusive; further: on the % scale 0 is the no-effect control and ±100 the full control effect; nearly all actives have a fitted effect of over 60% in size)
In short: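 In 50mM KPO4, the reaction held 5nM enzyme and KM-level (10uM) Luciferin-H EGE; it ran 60 min at 37C after NADPH regeneration and a 10 min compound preincubation. Luminescence values were scaled to 57uM ketoconazole as complete inhibition.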

[10] = NFAT Signaling Pathway (AID 444); conditions: Jurkat NFAT-bla M1, carbachol, beta-lactamase ratio, 5 h; at 7.69 µM (top of the series) unless noted;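 further: carbachol stimulus at about its EC50 of 1 µM final; on the % scale 0 is the no-effect control and ±100 the full control effect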
In short: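 Jurkat cells carrying an NFAT-driven β-lactamase reporter and co-transfected muscarinic M1 receptor were treated with compound plus carbachol (1 uM final, an EC50 level) for 5 h at 37 °C. CCF4 loading followed for 1 h at RT; 460/530 nm ratio gave %activity.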

[11] = Stat Signaling Pathway (AID 446); conditions: ME-180 (cervical carcinoma) SIE beta-lactamase reporter, IL-6 stimulated, 5 h; at 7.69 µM (top of the series) unless noted;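 further: ME-180 cervical cancer cells given 40 pM IL-6 alongside compound; SIE-controlled beta-lactamase reporter measured as 460/530 nm FRET emission ratio; on the % scale 0 is the no-effect control and ±100 the full control effect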
In short: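 Compound effects on IL-6-induced STAT reporter activity were measured in ME-180 cells. After overnight culture, cells were co-treated with 40 pM IL-6 for 5 hrs before beta-lactamase substrate loading at room temperature.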

[12] = biological target: Guanine nucleotide-binding protein G(i) subunit alpha-1 (Homo sapiens) (UniProt P63096); experiment: qHTS Assay for Inhibitors of RGS12 GoLoco Motif Activity (Green Fluorophore) (AID 879; active means well fitted curve in the direction sought with a large enough effect; an effect the other way counts as inactive or inconclusive;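 further: 0% = labeled peptide with Gαi1 and full inhibition = labeled peptide alone without protein; negative values mean loss of peptide binding seen as reduced polarization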)
In short: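 A drop in FITC polarization marked displacement of the FITC-tagged RGS12 GoLoco peptide (10 nM) from Gαi1 (50 nM). Compounds were incubated 10 min at room temperature in Tris pH 7.5 buffer containing 150 mM NaCl, 0.1 mM GDP and 0.05% NP40; unlabeled peptide titration served as control.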

[13] = qHTS Assay for Identification of Small Molecule Antagonists for NFkB Signaling Pathway (AID 895; active means well fitted inhibition curve with a large enough effect in the signal ratio, with a control signal flat, not every such curve was filed as active; the % refers to the signal ratio; further: on the % scale 0 is the no-effect control and ±100 the full control effect)
In short: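 NFkB-bla ME-180 cervical carcinoma cells with beta-lactamase reporter under NFkB response element; compounds added, then TNF alpha at 10 pM final (EC50), 5 h at 37 C. LiveBLAzer substrate 2 h, room temperature; emission 460/530 nm at 405 nm excitation.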

[14] = qHTS Assay for Identification of Small Molecule Agonists for Thrombopoietin (TPO) Signaling Pathway (AID 917; active means well fitted curve in the direction sought with a large enough effect; an effect the other way counts as inactive or inconclusive; further: on the % scale 0 is the no-effect control and ±100 the full control effect)
In short: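 Quantitative HTS for pathway activators: compounds were pin-transferred onto IL-3-starved Ba/F3 cells expressing human TPO receptor, TPO was added at its EC50 (26 pM final), and after 24 hrs at 37 C reporter luciferase was measured.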

[15] = biological target: Muscarinic acetylcholine receptor M1 (Rattus norvegicus) (UniProt P08482); experiment: qHTS Assay for Antagonists of Acetylcholine Muscarinic M1 Receptor: Kinetic Measurement of Intracellular Calcium Response (AID 943; active means well fitted curve in the direction sought with a large enough effect; an effect the other way counts as inactive or inconclusive;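 further: Fluo-4 calcium signal as peak divided by basal fluorescence over 4 min; nearly all actives have a fitted effect of over 75% in size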)
In short: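 Read-out: peak over basal Fluo-4 fluorescence, kinetic at 1 Hz for 4 min after EC80 carbachol (100 nM final). Rat M1-CHO cells, dye loaded 1 h at 37C, compound added 10 min before agonist.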

[16] = biological target: Muscarinic acetylcholine receptor M1 (Rattus norvegicus) (UniProt P08482); experiment: qHTS Assay for Antagonists of Acetylcholine Muscarinic M1 Receptor: Measurement of IP-One Response (AID 944; active means well fitted curve in the direction sought with a large enough effect; an effect the other way counts as inactive or inconclusive; further: nearly all actives have a fitted effect of over 75% in size)
In short: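 Read-out: HTRF competition between d2-IP1 and Eu-cryptate anti-IP1 antibody, emission 620 and 665 nm. Stimulus was carbachol, EC80 (200 nM), for 30 min in M1-CHO cells (rat receptor), after 10 min compound pre-treatment.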

[17] = biological target: Pyruvate kinase PKM (Homo sapiens) (UniProt P14618); experiment: qHTS Assay for Activators of Human Muscle Pyruvate Kinase (AID 954; active means well fitted curve in the direction sought with a large enough effect, not every such curve was filed as active;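 further: 0% = uninhibited enzyme and -100% = no enzyme or full thiadiazolimine inhibition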)
In short: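 A coupled luminescent readout tracked ATP made from ADP by purified PKM2. Final conditions included 0.1 nM enzyme, PEP and ADP at 0.5 and 0.1 mM, pH 7.2 imidazole buffer with BSA, and a one-hour room-temperature reaction.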

[18] = biological target: Alpha-galactosidase A (Homo sapiens) (UniProt P06280); experiment: Counterscreen for Glucocerebrosidase Inhibitors: qHTS Assay for Human alpha-Galactosidase at pH 4.5 (AID 992; active means well fitted curve in the direction sought with a large enough effect; an effect the other way counts as inactive or inconclusive; further: 0% is about no effect)
In short: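 Citrate buffer pH 4.5, Tween-20 0.005%. Enzyme 2 nM, substrate 80 uM, 20 min RT. Stop pH 10. Fluorescence Ex 365/Em 440. AC50 by Hill fit.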

[19] = biological target: alpha-glucosidase (Oryza sativa, rice) (UniProt Q653V4); experiment: Counterscreen for Glucocerebrosidase Inhibitors: qHTS Assay for Rice alpha-Glucosidase at pH 5.0 (AID 997; active means well fitted curve in the direction sought with a large enough effect; an effect the other way counts as inactive or inconclusive;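 further: 0% = full activity with enzyme and -100% = basal without enzyme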)
In short: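 Endpoint fluorogenic assay at pH 5.0: compounds (0.7 nM to 77 uM) titrated against 4 nM rice enzyme and 400 uM 4-MU-alpha-glucoside for 20 min at room temperature; NaOH/glycine stop, read ex 365/em 440 nm, Hill-fitted AC50.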

[20] = biological target: Pyruvate kinase (Leishmania mexicana) (UniProt Q27686); experiment: qHTS Validation Assay for Inhibitors of Leishmania Mexicana Pyruvate Kinase (AID 945; active means well fitted curve in the direction sought with a large enough effect; an effect the other way counts as inactive or inconclusive;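 further: 0% = DMSO only neutral control wells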)
In short: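 Eight-point qHTS titrations in triplicate, data normalized to DMSO neutral control. Reaction: 0.2 nM LmPYK E451W mutant, 0.5 mM PEP, 0.1 mM ADP, 7 mM MgCl2, pH 7.2, one hour at room temperature; luminescent ATP detection.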

Chain of Cytochrome P450 1A2 (Homo sapiens) (P05177 whole entry, looked up): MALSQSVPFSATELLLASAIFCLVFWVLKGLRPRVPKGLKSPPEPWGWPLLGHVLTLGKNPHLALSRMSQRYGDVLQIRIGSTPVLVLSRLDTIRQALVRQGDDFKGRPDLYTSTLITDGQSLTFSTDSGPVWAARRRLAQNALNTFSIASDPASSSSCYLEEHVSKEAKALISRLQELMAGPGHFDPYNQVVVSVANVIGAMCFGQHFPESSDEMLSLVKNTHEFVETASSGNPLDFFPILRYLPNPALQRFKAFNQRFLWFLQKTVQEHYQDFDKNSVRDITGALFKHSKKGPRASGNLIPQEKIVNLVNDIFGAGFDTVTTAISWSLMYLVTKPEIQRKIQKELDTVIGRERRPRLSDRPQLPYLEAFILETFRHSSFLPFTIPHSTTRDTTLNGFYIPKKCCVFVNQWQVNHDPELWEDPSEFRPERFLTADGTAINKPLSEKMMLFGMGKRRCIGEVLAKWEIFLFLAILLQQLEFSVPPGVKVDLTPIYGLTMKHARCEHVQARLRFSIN
Chain of Glucocorticoid receptor (Homo sapiens) (P04150 whole entry, looked up, the tested form may be a part): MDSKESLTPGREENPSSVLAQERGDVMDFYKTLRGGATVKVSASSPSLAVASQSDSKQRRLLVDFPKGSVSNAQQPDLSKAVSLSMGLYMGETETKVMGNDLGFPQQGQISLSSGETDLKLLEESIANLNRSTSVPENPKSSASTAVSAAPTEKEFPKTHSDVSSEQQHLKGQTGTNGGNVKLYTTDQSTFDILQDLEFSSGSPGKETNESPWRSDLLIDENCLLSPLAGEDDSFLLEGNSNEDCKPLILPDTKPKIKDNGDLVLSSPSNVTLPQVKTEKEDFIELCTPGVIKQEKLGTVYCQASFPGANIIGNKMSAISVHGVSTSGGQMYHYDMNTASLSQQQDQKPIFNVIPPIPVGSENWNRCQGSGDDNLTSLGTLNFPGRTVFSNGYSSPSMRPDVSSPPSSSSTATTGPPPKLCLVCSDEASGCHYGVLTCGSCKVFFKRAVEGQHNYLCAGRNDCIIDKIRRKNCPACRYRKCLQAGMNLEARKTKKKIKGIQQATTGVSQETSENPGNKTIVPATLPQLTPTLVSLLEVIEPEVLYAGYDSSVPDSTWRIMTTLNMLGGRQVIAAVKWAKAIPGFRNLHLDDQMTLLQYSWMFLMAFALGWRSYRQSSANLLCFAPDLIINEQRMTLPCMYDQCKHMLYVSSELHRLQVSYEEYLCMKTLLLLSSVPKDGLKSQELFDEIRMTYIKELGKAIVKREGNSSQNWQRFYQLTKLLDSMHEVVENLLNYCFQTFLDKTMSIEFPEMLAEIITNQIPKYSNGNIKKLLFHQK
Chain of Muscarinic acetylcholine receptor M1 (Rattus norvegicus) (P08482 whole entry, looked up): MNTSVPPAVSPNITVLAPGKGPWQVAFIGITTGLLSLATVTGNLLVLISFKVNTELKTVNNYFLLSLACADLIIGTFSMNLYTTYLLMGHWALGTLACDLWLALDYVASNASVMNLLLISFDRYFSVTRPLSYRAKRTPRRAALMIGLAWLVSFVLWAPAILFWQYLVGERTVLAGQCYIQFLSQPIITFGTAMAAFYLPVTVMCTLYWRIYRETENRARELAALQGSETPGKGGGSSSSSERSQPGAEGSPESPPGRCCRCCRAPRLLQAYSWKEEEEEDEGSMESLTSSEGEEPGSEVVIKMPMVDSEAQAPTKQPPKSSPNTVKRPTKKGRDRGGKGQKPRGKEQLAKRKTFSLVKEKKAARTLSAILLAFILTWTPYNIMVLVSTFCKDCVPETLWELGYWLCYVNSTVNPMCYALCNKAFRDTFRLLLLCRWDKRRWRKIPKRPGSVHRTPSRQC
Chain of 3',5'-cyclic-AMP phosphodiesterase 4B (Homo sapiens) (Q07343 whole entry, looked up): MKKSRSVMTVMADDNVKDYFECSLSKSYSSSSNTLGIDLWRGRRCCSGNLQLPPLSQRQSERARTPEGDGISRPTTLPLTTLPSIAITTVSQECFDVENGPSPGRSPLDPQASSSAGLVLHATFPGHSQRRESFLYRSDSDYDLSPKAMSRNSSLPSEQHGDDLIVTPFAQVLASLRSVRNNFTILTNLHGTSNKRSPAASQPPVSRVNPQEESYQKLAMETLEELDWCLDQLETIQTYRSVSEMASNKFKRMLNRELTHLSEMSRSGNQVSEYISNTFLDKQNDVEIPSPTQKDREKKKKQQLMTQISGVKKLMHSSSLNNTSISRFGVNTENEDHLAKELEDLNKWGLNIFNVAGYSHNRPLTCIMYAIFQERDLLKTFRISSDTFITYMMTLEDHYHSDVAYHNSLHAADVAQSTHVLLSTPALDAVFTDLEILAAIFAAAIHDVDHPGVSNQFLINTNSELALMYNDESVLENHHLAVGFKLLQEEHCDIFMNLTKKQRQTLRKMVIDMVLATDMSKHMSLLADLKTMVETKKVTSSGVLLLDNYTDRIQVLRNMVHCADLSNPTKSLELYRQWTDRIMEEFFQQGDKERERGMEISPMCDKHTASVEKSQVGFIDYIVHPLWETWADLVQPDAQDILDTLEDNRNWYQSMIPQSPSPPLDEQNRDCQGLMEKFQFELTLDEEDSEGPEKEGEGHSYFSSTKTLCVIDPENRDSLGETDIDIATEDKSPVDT
Chain of Pyruvate kinase PKM (Homo sapiens) (P14618 whole entry, looked up): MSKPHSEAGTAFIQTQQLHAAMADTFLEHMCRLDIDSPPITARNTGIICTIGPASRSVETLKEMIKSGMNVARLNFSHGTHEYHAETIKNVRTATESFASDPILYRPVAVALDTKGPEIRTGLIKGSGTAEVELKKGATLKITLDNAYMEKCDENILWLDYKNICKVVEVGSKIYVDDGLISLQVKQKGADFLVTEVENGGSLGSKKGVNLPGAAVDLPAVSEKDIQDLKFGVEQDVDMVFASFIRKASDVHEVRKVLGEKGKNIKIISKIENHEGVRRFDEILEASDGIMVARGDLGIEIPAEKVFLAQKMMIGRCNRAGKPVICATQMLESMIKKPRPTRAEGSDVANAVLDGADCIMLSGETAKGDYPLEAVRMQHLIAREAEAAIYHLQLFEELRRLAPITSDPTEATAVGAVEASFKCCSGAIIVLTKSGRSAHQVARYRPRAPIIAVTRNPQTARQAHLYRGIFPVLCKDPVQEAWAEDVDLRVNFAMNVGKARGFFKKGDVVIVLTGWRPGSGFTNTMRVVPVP
Chain of Alpha-galactosidase A (Homo sapiens) (P06280 whole entry, looked up): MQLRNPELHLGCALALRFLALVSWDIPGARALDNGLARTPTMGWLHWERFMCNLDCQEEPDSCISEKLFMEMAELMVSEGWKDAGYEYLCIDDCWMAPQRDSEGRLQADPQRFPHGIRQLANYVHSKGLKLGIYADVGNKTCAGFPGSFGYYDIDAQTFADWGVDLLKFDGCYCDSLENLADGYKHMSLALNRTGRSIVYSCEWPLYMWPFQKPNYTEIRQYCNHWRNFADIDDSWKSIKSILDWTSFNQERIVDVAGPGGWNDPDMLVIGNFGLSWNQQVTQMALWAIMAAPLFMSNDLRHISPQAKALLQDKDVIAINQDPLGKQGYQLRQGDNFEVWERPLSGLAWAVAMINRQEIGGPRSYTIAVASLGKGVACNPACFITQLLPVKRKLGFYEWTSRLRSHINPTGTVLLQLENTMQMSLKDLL
Chain of Guanine nucleotide-binding protein G(i) subunit alpha-1 (Homo sapiens) (P63096 whole entry, looked up): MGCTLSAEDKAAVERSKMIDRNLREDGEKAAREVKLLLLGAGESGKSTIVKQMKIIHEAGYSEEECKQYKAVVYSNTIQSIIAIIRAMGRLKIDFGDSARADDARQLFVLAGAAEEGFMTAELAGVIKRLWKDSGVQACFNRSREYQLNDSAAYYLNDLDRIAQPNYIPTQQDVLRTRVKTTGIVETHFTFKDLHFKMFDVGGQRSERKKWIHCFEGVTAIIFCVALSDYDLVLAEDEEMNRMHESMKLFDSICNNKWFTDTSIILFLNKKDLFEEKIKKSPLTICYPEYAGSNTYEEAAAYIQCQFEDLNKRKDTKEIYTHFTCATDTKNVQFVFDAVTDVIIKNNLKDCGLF
Chain of Pyruvate kinase (Leishmania mexicana) (Q27686 2-499 E452W): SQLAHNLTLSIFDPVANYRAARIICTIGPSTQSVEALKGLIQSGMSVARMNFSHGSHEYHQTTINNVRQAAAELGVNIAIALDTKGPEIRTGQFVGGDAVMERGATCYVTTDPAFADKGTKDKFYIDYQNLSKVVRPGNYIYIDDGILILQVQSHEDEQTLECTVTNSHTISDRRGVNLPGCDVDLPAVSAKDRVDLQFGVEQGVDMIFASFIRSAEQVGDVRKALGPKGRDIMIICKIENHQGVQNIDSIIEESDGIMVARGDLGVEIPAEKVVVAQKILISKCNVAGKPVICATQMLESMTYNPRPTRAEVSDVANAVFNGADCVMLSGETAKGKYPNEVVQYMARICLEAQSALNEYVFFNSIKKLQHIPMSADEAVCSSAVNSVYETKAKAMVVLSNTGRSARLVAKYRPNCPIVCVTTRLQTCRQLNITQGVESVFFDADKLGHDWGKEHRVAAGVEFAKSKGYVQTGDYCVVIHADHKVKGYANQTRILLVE
Chain of Cytochrome P450 3A4 (Homo sapiens) (P08684 whole entry, looked up): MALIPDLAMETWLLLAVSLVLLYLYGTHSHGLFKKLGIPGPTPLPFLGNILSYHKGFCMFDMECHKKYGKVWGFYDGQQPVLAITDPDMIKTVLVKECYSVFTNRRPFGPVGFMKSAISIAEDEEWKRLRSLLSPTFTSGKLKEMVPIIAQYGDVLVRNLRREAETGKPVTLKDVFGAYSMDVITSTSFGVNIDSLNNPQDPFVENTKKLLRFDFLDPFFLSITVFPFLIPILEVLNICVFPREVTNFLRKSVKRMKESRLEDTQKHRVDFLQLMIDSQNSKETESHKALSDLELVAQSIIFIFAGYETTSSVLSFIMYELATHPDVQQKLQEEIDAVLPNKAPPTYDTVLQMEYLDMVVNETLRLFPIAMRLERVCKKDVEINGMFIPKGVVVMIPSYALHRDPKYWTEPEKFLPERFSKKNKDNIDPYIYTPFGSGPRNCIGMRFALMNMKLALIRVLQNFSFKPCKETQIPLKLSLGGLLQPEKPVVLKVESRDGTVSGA

CSc1ncnc2c1ncn2CC(=O)[C@H]1CC[C@H]2[C@H]3CCC4=CC(=O)CC[C@@]4(C)[C@@H]3CC[C@@]12C
active: Potency [2] 3.98 µM
inactive: activity change, negative = inhibition [1] -21.5% | Potency [3] > 46 µM | Potency [4] > 9.22 µM | Potency [5] | Potency [6] | activity change, negative = inhibition [7] -20.1% [at 11.4 µM] | Potency [8] | Potency [9]

Nc1ncnc2c1nc(Br)n2[C@@H]1O[C@H]2COP(=O)(O)O[C@@H]2[C@H]1O
active: Potency [3] 2.43 µM
inactive: Potency [2] | activity change, negative = inhibition [10] 6.13% [at 38 µM] | activity, negative = inhibition [11] 4.8% [at 38 µM] | Potency [5] | Potency [6] | outcome [12] | Potency [13] | outcome [14] | Potency [15] | Potency [16] | outcome [17] | outcome [18] | Potency [19]

CC(C)/C(=N/[N+](C)(C)C)c1ccccc1
inactive: activity change, negative = inhibition [2] -16.2% [at 2.29 µM] | activity change, negative = inhibition [10] -1.16% | activity, negative = inhibition [11] 0.141% | Potency [3] > 46 µM | Potency [4] > 9.22 µM | Potency [5] | Potency [6]

COc1ccccc1OC[C@H](O)CN1CCN(CC(=O)Nc2c(C)cccc2C)CC1
inactive: activity change, negative = inhibition [1] -8.83% [at 38 µM] | activity change, negative = inhibition [10] 12.3% [at 38 µM] | Potency [3] > 46 µM | Potency [4] > 46 µM | Potency [5] | Potency [6] | outcome [12] | outcome [14] | Potency [15] | Potency [16] | outcome [20] | outcome [17] | outcome [18] | Potency [19]

Cn1c(=S)c2[nH]c(SCCCc3ccccc3)nc2n(C)c1=O
inactive: activity, negative = inhibition [11] -23.2% | Potency [3] > 46 µM | Potency [5] | Potency [6]
active: Potency [2] 3.16 µM

Cc1cccc(CNc2ncnc3[nH]ncc23)c1
inactive: activity change, negative = inhibition [1] -1.11% | activity change, negative = inhibition [10] -3.71% | activity, negative = inhibition [11] -8.78% | Potency [3] > 46 µM | Potency [4] > 9.22 µM | Potency [5] | Potency [6]

CC(C)(C)C1CCC2(CC1)CCN(CCCN1CCOCC1)CC2
inactive: activity change, negative = inhibition [1] 11.9% | activity, negative = inhibition [11] -3.69% | Potency [3] > 46 µM | Potency [4] > 9.22 µM | Potency [5]

O=C(O)C1C(C(=O)O)C(C(=O)O)C1C(=O)O (configuration not stated)
inactive: activity change, negative = inhibition [1] -0.701% | activity, negative = inhibition [11] 0.791% | Potency [3] > 46 µM | Potency [4] > 9.22 µM | Potency [5] | Potency [6]
